The text below walks through data of PubChem BioAssay (NCATS).

Structures are written as SMILES. Results filed as inconclusive are left out. Unmarked numbers belong to inactive results. Active and inactive are the calls of the source. Calls come from the whole dose curve; as a rule, active = well fitted cell-killing curve with a large enough effect; inconclusive = small, poorly fitted or top-dose-only effect; inactive = no such curve, though single readings can be large or run the other way.
Potency is the fitted concentration of half-maximal effect.

One assay in a line: qHTS of pediatric cancer cell lines to identify multiple opportunities for drug repurposing: Primary screen for SJ-GBM2 cells (AID 1347091).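 For activity change, negative = cytotoxic: plate controls were DMSO neutral control for no effect and bortezomib for full effect.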 As to conditions: SJ-GBM2 viability, CellTiter-Glo luminescence, 48 h; series mostly up to 46 µM; activity change, negative = cytotoxic: at the top concentration. In a few lines: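 Eight- or eleven-point concentration series, 48 h treatment at 37 degrees C in growth media; readout CellTiter-Glo luminescence. Potency and efficacy were taken from the concentration-response curves.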
For `C=C1C(=CC=C2CCCC3(C)[C@@H]([C@H](C)C=CC=CC(O)(CC)CC)CC[C@@H]23)C[C@@H](O)C[C@@H]1O` (stereo not given in full), the Potency is 20900 nM (active).

Take `CC[C@@H]1C(=O)N(C)c2cnc(Nc3ccc(C(=O)NC4CCC(N5CCN(CC6CC6)CC5)CC4)cc3OC)nc2N1C(C)C` (stereo not given in full): the Potency is 74.3 nM (active).

Turning to `O=C(O)[C@H](Cc1c[nH]c2ccccc12)N1C(=O)c2ccccc2C1=O`, the “activity change, negative = cytotoxic” value was 16.4% [at 92.7 µM].

As to `CS(=O)(=O)c1ccc(-c2cnc(N)c(C(=O)Nc3ccccc3)n2)cc1`, the Potency is 5900 nM (active).

`Cc1nc(N)ncc1-c1nc(N2CCOCC2)c2sc(C(C)(C)O)cc2n1`: the Potency was 1050 nM (active).

For the compound `Cc1cc(Nc2cc(N3CCN(C)CC3)nc(C=Cc3ccccc3)n2)n[nH]1`, the Potency was 13600 nM (active).

In the case of `Cc1nc(Nc2n[nH]c3c2CN(C(=O)N[C@H](CN(C)C)c2ccccc2)C3(C)C)c2sccc2n1`, the Potency was 1050 nM (active).

`CC=C1NC(=O)[C@H]2CSSCCC=C[C@H](CC(=O)N[C@H](C(C)C)C(=O)N2)OC(=O)[C@H](C(C)C)NC1=O`: the Potency was 14.8 nM (active).

Consider `Cn1c(CNc2ccc(C(=N)N)cc2)nc2cc(C(=O)N(CCC(=O)O)c3ccccn3)ccc21`, for which the “activity change, negative = cytotoxic” value is 8.92% [at 16.1 µM].

For `Nc1nc(Nc2ccc(S(N)(=O)=O)cc2)nn1C(=O)c1c(F)cccc1F`, the Potency was 3720 nM (active).

Take `O=C(O)CO.[NH2-].[NH2-].[Pt+2]`: the “activity change, negative = cytotoxic” value is -1.91%.

Take `CC(C)(O)CCc1ccc(OCc2cc(-c3cccc(OC(F)F)c3)c3ncccc3c2)cc1`: the “activity change, negative = cytotoxic” value is 16.1%.

The next assay can be described thus: qHTS of pediatric cancer cell lines to identify multiple opportunities for drug repurposing: Primary screen for A673 cells (AID 1347092). For activity change, negative = cytotoxic: % is set by controls: 0 for no effect and ±100 for the full control effect. Note: nearly all actives have a fitted effect of over 45% in size. The settings on record: A673 Ewing sarcoma viability, CellTiter-Glo ATP luminescence, 48 h; series mostly up to 46 µM; activity change, negative = cytotoxic: at the top concentration. A digest of the protocol: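 48 h compound exposure, A673, 500-1,000 cells/well, 37 degrees C/5% CO2. MIPE: 11-point, 0.78 nM-46 µM; NPC: 8-point, 0.59 nM-46 µM (final). Readout CellTiter-Glo luminescence after 15 min RT.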
With `OCCCNc1cc(-c2ccnc(Nc3cccc(Cl)c3)n2)ccn1`, the Potency is 46.9 nM (active).

For `CNC(=O)c1c(F)cccc1Nc1nc(Nc2cc3c(cc2OC)CCN3C(=O)CN(C)C)nc2[nH]ccc12`, the Potency was 93.5 nM (active).

Turning to `Cc1c(CN2CCN(S(C)(=O)=O)CC2)sc2c(N3CCOCC3)nc(-c3cnc(N)nc3)nc12`, the Potency was 187 nM (active).

In the case of `COc1ccc2c(OCc3nnc4ccc(-c5ccccc5)nn34)ccnc2c1`, the “activity change, negative = cytotoxic” value is -1.95%.

Take `COc1cc(C)c(Sc2cnc(NC(=O)c3ccc(CNC(C)C(C)C)cc3)s2)cc1C(=O)N1CCN(C(C)=O)CC1` (stereo not given): the Potency is 9350 nM (active).

As to `COc1cc2c(Oc3ccc(-c4cnc(Nc5ccc(F)cc5)n(C)c4=O)cc3F)ccnc2cc1OCCCN1CCOCC1`, the Potency is 5900 nM (active).

As to `CCCNC(=O)Nc1ccc(Oc2ncnc3cc(OC)c(OC)cc23)cc1Cl`, the “activity change, negative = cytotoxic” value was -14%.

Turning to `CCC1=C[C@@H]2CN(C1)Cc1c([nH]c3ccccc13)[C@@](C(=O)OC)(c1cc3c(cc1OC)N(C)[C@@H]1[C@@](O)(C(=O)OC)[C@H](OC(C)=O)[C@]4(CC)C=CCN5CC[C@]31[C@@H]54)C2`, the Potency was 9.3 nM (active).

Regarding `Cc1cn(-c2cc(NC(=O)c3ccc(C)c(Nc4nccc(-c5cccnc5)n4)c3)cc(C(F)(F)F)c2)cn1`, the “activity change, negative = cytotoxic” value is -26.3%.

Take `COC(=O)Nc1nc2ccc(C(=O)c3ccc(F)cc3)cc2[nH]1`: the Potency is 590 nM (active).

Turning to `Cc1ccc(CN2CCNCC2)cc1NC(=O)CNc1ccc(F)c(F)c1`, the “activity change, negative = cytotoxic” value was -8.42%.

For `CC[C@@]1(O)C(=O)OCc2c1cc1n(c2=O)Cc2cc3cc(O)ccc3nc2-1`, the Potency is 29.6 nM (active).

Consider `COc1ccc2c(c1)CC[C@@H](CN(C)CC(=O)O)[C@H]2c1ccccc1`, for which the Potency is 1870 nM (active).

Regarding `C=CC(=O)N1CCC[C@@H](n2nc(-c3ccc(Oc4ccccc4)cc3)c3c(N)ncnc32)C1`, the Potency was 9350 nM (active).

Take `CC(C)c1ccccc1Cc1cc(C(=O)Nc2ccc(S(=O)(=O)c3ccccc3C(C)(C)C)cc2)c(O)c(O)c1O`: the Potency was 18700 nM (active).

As to `Cc1cnc(-c2cnc(NCCNc3ccc(C#N)cn3)nc2-c2ccc(Cl)cc2Cl)[nH]1`, the Potency is 1870 nM (active).

Turning to `Cc1ccc(C(=O)Nc2cccc(C(F)(F)F)c2)cc1-c1ccc2nc(NCCN3CCOCC3)ncc2c1`, the Potency is 4690 nM (active).

On to `NC(=O)c1cccc2cn(-c3ccc([C@@H]4CCCNC4)cc3)nc12`, for which the Potency was 1870 nM (active).

With `COc1cc2c(NC3CCN(C(C)C)CC3)nc(C3CCCCC3)nc2cc1OCCCN1CCCC1`, the Potency is 5900 nM (active).

In the case of `COc1c(N2C[C@@H]3CCCN[C@H]3C2)c(F)cc2c(=O)c(C(=O)O)cn(C3CC3)c12`, the “activity change, negative = cytotoxic” value is -5.5%.

As for `COc1ccc(-c2cc3c(C)nc(N)nc3n(C3CCC(OCCO)CC3)c2=O)cn1` (stereo not given), the Potency is 93.5 nM (active).

Consider `CN1CCN(Cc2ccc(NC(=O)Nc3ccc(Oc4cc(NC(=O)C5CC5)ncn4)cc3)cc2C(F)(F)F)CC1`, for which the Potency was 148 nM (active).

Turning to `COc1ccc(C(=O)CC2(O)C(=O)Nc3c(Cl)ccc(Cl)c32)cc1` (stereo not given), the Potency was 2350 nM (active).
